Values joined by “and” are separate entries in the source; they are usually repeats but may differ in a detail not shown here. Identical values can stand only once. Hit rate of the full screen: of about 16,000 compounds, about 5,800 (36%) were called active. About 23% were inconclusive and are not listed. Calls follow the shape of the dose curve; as a rule, active = well fitted curve in the direction sought with a large enough effect; inconclusive = small, poorly fitted or top-dose-only effect, or effect the other way; inactive = no such curve, though single readings can be large or run the other way. Some of the results follow.
% is scaled to controls: 0 for no effect and ±100 for the full control effect.

Cytochrome P450 2C19 (Homo sapiens), sequence (P33261 whole entry, looked up): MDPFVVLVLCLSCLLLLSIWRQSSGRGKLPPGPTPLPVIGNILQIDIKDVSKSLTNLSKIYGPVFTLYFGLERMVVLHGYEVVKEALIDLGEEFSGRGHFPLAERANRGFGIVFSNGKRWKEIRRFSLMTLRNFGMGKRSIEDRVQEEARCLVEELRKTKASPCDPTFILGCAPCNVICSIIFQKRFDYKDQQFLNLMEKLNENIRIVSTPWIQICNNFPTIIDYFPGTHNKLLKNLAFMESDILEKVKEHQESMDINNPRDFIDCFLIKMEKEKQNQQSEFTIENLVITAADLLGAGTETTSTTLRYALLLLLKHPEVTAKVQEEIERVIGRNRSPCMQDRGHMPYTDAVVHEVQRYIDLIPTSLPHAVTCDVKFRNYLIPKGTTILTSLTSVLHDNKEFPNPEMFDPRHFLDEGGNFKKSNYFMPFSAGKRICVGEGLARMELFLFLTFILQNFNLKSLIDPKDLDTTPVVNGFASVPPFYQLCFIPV

The assay has as its target Cytochrome P450 2C19 (Homo sapiens) (UniProt P33261). Put plainly: Cytochrome panel assay with activity outcomes. The conditions noted are these: recombinant CYP, pro-luciferin dealkylation, luminescence, p450-cyp2c19; series mostly up to 57.1 µM; activity, negative = inhibition: at the top concentration.
With `Cc1cccc(OCCn2c(-c3ccco3)nc3ccccc32)c1`, the concentration at half-maximal activity (AC50) – broadly, the concentration giving half of the maximal activity seen – is 1.58 µM (active).
On to `Cc1cnc(CNc2ccnc(-c3c(C)noc3C)n2)cn1`, for which the “activity, negative = inhibition” value was 17.1% (inactive).
With `COc1ccc(Oc2ncc3nc(CCc4ccccc4)c(=O)n(C)c3n2)cc1`, the AC50 is 10 µM (active).
As to `C[C@@H](O)[C@H]1C(=O)N2C(C(=O)O)=C(S[C@@H]3CN[C@H](C(=O)N(C)C)C3)[C@H](C)[C@H]12`, the activity, negative = inhibition is -28.3% [at 25.6 µM] (inactive).
In the case of `CCCNC(=O)OC[C@@H]1O[C@H](CCO/N=C(\C)CCN2CCc3nc(CC)c(CC)cc3C2)C=C[C@@H]1Oc1ccc(OC)cc1`, the activity, negative = inhibition was -24.5% [at 11.4 µM] (inactive).
Take `COc1ccc(NC(=O)N2CC[C@@]3(CCCN(C(=O)c4cc(C(F)(F)F)cc(C(F)(F)F)c4)C3)C2)cc1`: the “activity, negative = inhibition” value was -14.2% (inactive).
In the case of `CO[C@@H]1COC(=O)C/C=C\[C@H](C)[C@@H](NS(=O)(=O)c2ccc(C)cc2)COC(=O)C/C=C\[C@@H]1C`, the activity, negative = inhibition was -12.5% [at 11.4 µM] (inactive) and -34.1% [at 11.4 µM] (inactive).
In the case of `COc1ccc(OCCn2c(C)c(/C=N/n3cnnc3)c3ccccc32)cc1`, the AC50 was 0.355 µM (active).
Same read-out and setting: the value for `CCCCCOc1ccc(C(=O)NCC2(c3ccccc3)CCOCC2)cc1` was 7.94 µM (active).
For `O=C1CCC(c2ccccc2)(c2ccccc2)CC1`, the activity, negative = inhibition was 13.2% [at 11.4 µM] (inactive).
With `Cc1ccc(-c2csc(N/N=C/c3ccco3)n2)cc1`, the AC50 was 7.94 µM (active).
For `CN(C)C(=O)Oc1cccc([N+](C)(C)C)c1`, the “activity, negative = inhibition” value is 42.9% (inactive).
Regarding `O=S(=O)(c1ccccc1)N1N=C(c2cccs2)CC1c1ccc(Br)cc1` (stereo not given), the half-maximal activity concentration (AC50) is 2 µM (active).
`COc1ccc2c(Cc3c4ccccc4cc4ccccc34)cncc2c1O`: the concentration at half-maximal activity (AC50) was 2.51 µM (active).
`CN(C)c1cc[n+](CC(=O)Nc2cc(C(F)(F)F)ccc2Cl)cc1`: the “activity, negative = inhibition” value is -23.1% (inactive).
Turning to `Nc1ccc(S(=O)(=O)NC(=O)c2ccccc2)cc1`, the “activity, negative = inhibition” value was 6.33% [at 25.6 µM] (inactive).
Regarding `CCCN1CCC(=NNC(=O)c2ccc(Br)o2)CC1`, the AC50 was 25.1 µM (active).
As for `O=C(O)[C@@H](O)c1ccc(F)cc1`, the activity, negative = inhibition is 10.1% [at 11.4 µM] (inactive).
Same read-out and setting: the value for `O=C(O)CN(CCN(CC(=O)O)CC(=O)O)CCN(CC(=O)O)CC(=O)O` was -18.6% (inactive).
In the case of `CCS(=O)(=O)N(C)[C@@H]1c2cc(C#N)ccc2OC(C)(C)[C@H]1O`, the “activity, negative = inhibition” value was -11.7% (inactive).
Same read-out and setting: the value for `O=C(O)[C@@H]1[C@@H](C(=O)NCc2ccncc2)[C@@H]2C=C[C@@H]1O2` was 9.32% [at 11.4 µM] (inactive).
On to `O=C(c1ccco1)N1CCC2(CCCN(Cc3ccncc3)C2)CC1`, for which the concentration at half-maximal activity (AC50) was 10 µM (active).
As for `CCCCCOC(=O)CSc1nnc(-c2ccccc2)c(=O)[nH]1`, the AC50 is 8.91 µM (active).
For `COC(=O)N1CCC2(CCCN(C(=O)Nc3ccc(OC)cc3)C2)CC1`, the “activity, negative = inhibition” value was -38.2% (inactive).
As to `Cc1ccc2nc(NC(=O)COC(=O)c3ccc(Br)o3)sc2c1`, the concentration at half-maximal activity (AC50) was 8.91 µM (active).
The same measure, in the same setting: the value for `CN(C)CC[C@H](c1ccc(Br)cc1)c1ccccn1` was “inactive”; that for `CCOC(=O)CSC1=NC(=O)/C(=C\c2ccc(OC(C)=O)cc2)S1` was 15.8 µM (active).
With `CCc1c(C)sc(NC(=O)OC)c1C(N)=O`, the “activity, negative = inhibition” value was 2.97% (inactive).
Still for that read-out and setting: the value for `CN1CCN(CCCBr)CC1` was 39.1% [at 11.4 µM] (inactive).
In the case of `O=c1c(-c2ccc(F)c(F)c2)nc2cncnc2n1C1CC1`, the AC50 entry is “inactive”.
Same read-out and setting: the value for `COC(=O)C1=C(C)NC(C)=C([N+](=O)[O-])[C@@H]1c1ccccc1C(F)(F)F` was 0.126 µM (active).
Consider `O=C(O)Cc1cccnc1`, for which the “activity, negative = inhibition” value was 9.66% [at 11.4 µM] (inactive).
For the compound `O=c1[nH]c(SCc2ccccc2[N+](=O)[O-])nc2nc[nH]c12`, the activity, negative = inhibition is 23.8% [at 11.4 µM] (inactive).
Same read-out and setting: the value for `O=C(O)c1ccccc1-c1ccccc1C(=O)Nc1ccc2c(c1)[nH]c(=O)c1ccccc12` was -24.7% [at 11.4 µM] (inactive).
As for `C[C@](N)(Cc1ccc(O)c(O)c1)C(=O)O`, the “activity, negative = inhibition” value is 26% (inactive).
Turning to `COc1ccc(C(=O)C(OC(=O)CNC(=O)c2ccco2)c2ccccc2)cc1` (stereo not given), the half-maximal activity concentration (AC50) is 10 µM (active).
The same measure, in the same setting: the value for `COc1ccccc1-c1cc(-n2ccnc2)ncn1` was 2 µM (active); that for `O=c1ccc(NS(=O)(=O)c2ccc(Cl)cc2)cn1Cc1ccc(Cl)c(Cl)c1` was 0.251 µM (active).
On to `Cc1ccccc1C(=O)Nc1cccc(NC(=S)NC(=O)c2cccs2)c1`, for which the half-maximal activity concentration (AC50) is 3.55 µM (active).
As for `CCC(=O)N1CCN(C(=O)c2ccccc2)CC1`, the “activity, negative = inhibition” value is -7.45% (inactive).
For the compound `C/C(CCC(=O)OC[C@@H]1O[C@H](C#Cc2ccccc2)C=C[C@@H]1Oc1ccc(C)cc1)=N/OC[C@@H](O)COCc1ccco1`, the “activity, negative = inhibition” value was -32.2% [at 11.4 µM] (inactive).
Consider `O=C(c1cccc(F)c1)N1CCC2(CCCN(Cc3ccncc3)C2)CC1`, for which the concentration at half-maximal activity (AC50) is 10 µM (active).
With `OCCCNc1ncnc2[nH]ncc12`, the activity, negative = inhibition was 36.5% [at 11.4 µM] (inactive).
For `OC[C@@H]1O[C@@H](n2cnc3cncnc32)[C@@H](O)[C@H]1O`, the “activity, negative = inhibition” value was -17.6% (inactive).
With `CO[C@@H]1COC(=O)[C@H]2CCCN2C(=O)[C@@H](C)COC(=O)C/C=C\[C@H]1C`, the activity, negative = inhibition was 91.7% [at 11.4 µM] (inactive).
For `COc1ccc(CC(=O)NC(=S)Nc2ccc(S(=O)(=O)NC(C)(C)C)cc2)cc1`, the concentration at half-maximal activity (AC50) was 25.1 µM (active).
Still for that read-out and setting: the value for `COC(=O)C1C(=O)C2=C(CC1C)NC(=O)CC2c1cccc(C)c1` (stereo not given) was 11.2 µM (active).
Turning to `Cc1ccc(CS(=O)(=O)CCC(=O)N2CCOCC2)cc1`, the “activity, negative = inhibition” value was -8.97% (inactive).
In the case of `O=C(N/N=C/c1c[nH]c2ccc(Br)cc12)c1ccn(Cc2ccc(Cl)cc2)n1`, the concentration at half-maximal activity (AC50) is 3.55 µM (active).
Take `Cc1cc(=O)[nH]c(SCC(=O)Nc2nc3c(s2)CCCC3)n1`: the AC50 is 7.94 µM (active).
With `Cc1cccc(OCCCCCn2ccnc2)c1`, the AC50 was 0.0398 µM (active).
Take `COC(=O)[C@@H]1[C@@H]2C[C@H]3c4[nH]c5cc(OC)ccc5c4CCN3C[C@@H]2C[C@H](OC(=O)c2cc(OC)c(OC)c(OC)c2)[C@H]1OC`: the activity, negative = inhibition is -17.8% [at 25.6 µM] (inactive).
`C[C@H]1O[C@@H](CC(=O)O)Cc2c1c(O)c1c(O)cc(-c3cc(=O)c4c(=O)c5c(c(=O)c=4c3=O)C[C@H](CC(=O)O)O[C@@H]5C)c(O)c1c2O`: the “activity, negative = inhibition” value was -5.68% [at 11.4 µM] (inactive).
As to `O=C(Nc1ccn(Cc2ccccc2F)n1)c1ccc(COc2cc(Cl)ccc2Cl)o1`, the AC50 was 0.708 µM (active).
Take `Cc1ccc(NC(=O)C2(NC(=O)c3cccc(N4C(=O)CSC4c4ccccc4)c3)CCCCC2)cc1` (stereo not given): the AC50 was 28.2 µM (active).
Take `CCOC(=O)CSC1=C(C#N)C(c2sccc2C)CC(=O)N1` (stereo not given): the AC50 is 7.94 µM (active).
With `O=C(COc1ccccc1Cl)Nc1cc(Cl)ccc1Oc1ccccc1`, the AC50 is 1 µM (active).
As to `C[n+]1ccccc1/C=N\O`, the activity, negative = inhibition is -8.91% [at 25.6 µM] (inactive).
With `CN(CCc1ccccn1)c1ccc2c(c1)Cc1ccccc1-2`, the AC50 is 0.794 µM (active).
In the case of `COc1ccc(C[C@H](N)C(=O)N[C@@H]2[C@H](O)[C@H](n3cnc4c(N(C)C)ncnc43)O[C@@H]2CO)cc1`, the activity, negative = inhibition was 10.8% [at 25.6 µM] (inactive).
Turning to `COc1ccc(NC(=O)CC2C(=O)N(c3cccc(OC)c3)C(=O)N2C2CCCCC2)cc1` (stereo not given), the concentration at half-maximal activity (AC50) is 8.91 µM (active).
As for `C=CCn1c(Cc2ccc(OC)cc2)nnc1SCC(=O)c1cccc([N+](=O)[O-])c1`, the AC50 was 14.1 µM (active).
Regarding `CC(C)C(=O)C(C)(C)CCc1ccccn1`, the activity, negative = inhibition was -41.1% [at 11.4 µM] (inactive).
Same read-out and setting: the value for `COc1ccccc1CN1CCCC2(CCN(C(=O)c3csnn3)CC2)C1` was 10.3% (inactive).
For the compound `Oc1cc(O)c2c(c1)O[C@H](c1ccc(O)c(O)c1)[C@@H](O)[C@@H]2c1c(O)cc(O)c2c1O[C@@H](c1ccc(O)c(O)c1)[C@H](O)C2`, the activity, negative = inhibition is -23.6% [at 11.4 µM] (inactive).
As to `FC(F)(F)c1ccccc1-c1nc(Nc2ccncc2)c2ccccc2n1`, the AC50 was 2 µM (active).
As for `CN1CCN(c2ncc3nc(-c4cc(F)cc(F)c4)c(=O)n(C4CC4)c3n2)CC1`, the “activity, negative = inhibition” value was 0.372% (inactive).
Regarding `CSc1nc(C)cc(Nc2ccc(O)c(CN3CCOCC3)c2)n1`, the activity, negative = inhibition was 52.5% [at 11.4 µM] (inactive).
As to `COc1ccc(/C=N/NC(=O)c2cccc([N+](=O)[O-])c2)cc1OS(=O)(=O)c1ccc(C)cc1`, the half-maximal activity concentration (AC50) is 3.16 µM (active).
For the compound `COc1cc2c(cc1OC)C(C(=O)N1CCOCC1)C(c1cccs1)N(C)C2=O` (stereo not given), the “activity, negative = inhibition” value is 9.22% (inactive).
On to `CCc1cc2c(nc1CC)CCN(CC/C(C)=N/OC[C@@H](C)[C@H](OCc1ccccc1)C(C)C)C2`, for which the activity, negative = inhibition is -15.6% [at 11.4 µM] (inactive).
The same measure, in the same setting: the value for `CCCn1c(=O)c2[nH]c(-c3ccc(OCC(=O)NCCN)cc3)nc2n(CCC)c1=O` was 14.9% (inactive).
On to `CC(C)[C@@H](OCc1ccccc1)[C@H](C)/C=N\OC[C@@H](O)[C@@H]1O[C@@H]2OC(C)(C)O[C@@H]2[C@H]1O`, for which the activity, negative = inhibition was -18.3% [at 11.4 µM] (inactive).
With `COc1ccc(S(=O)(=O)Nc2cccc(Cl)c2)cc1OC`, the AC50 is 0.631 µM (active).
Turning to `Nc1nc(-c2ccccc2)c(-c2ccccc2)c(-c2nc(N)nc(-c3ccccc3)c2-c2ccccc2)n1`, the activity, negative = inhibition is 13% [at 11.4 µM] (inactive).
Consider `Cc1ccc(CCNC(=O)C2CC(c3ccccc3[N+](=O)[O-])=NO2)cc1` (stereo not given), for which the AC50 is 11.2 µM (active).
Take `Nc1c(S(=O)(=O)c2ccccc2)c2nc3ccccc3nc2n1Cc1ccco1`: the AC50 was 7.08 µM (active).
For the compound `c1csc(CNc2ccnc(-c3ccc4c(c3)OCO4)n2)c1`, the AC50 was 5.01 µM (active).
For the compound `N#Cc1cccc(-c2nccc(-n3ccnc3)n2)c1`, the AC50 was 7.94 µM (active).
On the same count and under the same terms, the value for `COC(=O)C(NS(=O)(=O)c1ccc(NC(C)=O)cc1)C(C)C` (stereo not given) was 3.16 µM (active).
Turning to `COC(=O)C/C=C\[C@@H](C)[C@@H](/C=N\O[C@@H]1O[C@H](COC(C)=O)[C@H](OC(C)=O)[C@H](OC(C)=O)[C@H]1OC(C)=O)OC`, the activity, negative = inhibition is -12.5% [at 11.4 µM] (inactive).
The same measure, in the same setting: the value for `C[N+](C)(C)/N=C\c1ccc(O)c(O)c1` was 12.7% [at 11.4 µM] (inactive).
Consider `COCCn1c(=O)c(-c2cccc(Cl)c2)nc2cncnc21`, for which the “activity, negative = inhibition” value is -24.7% (inactive).
For the compound `COc1ccc(C(OCCN2CCC[C@@H](C(=O)O)C2)(c2ccc(OC)cc2)c2ccc(OC)cc2)cc1`, the “activity, negative = inhibition” value is -12.7% (inactive).
For `C#CCSc1nc(Cc2ccc(Cl)cc2)nc2ccccc12`, the half-maximal activity concentration (AC50) was 0.501 µM (active).
